From publication PMC6451091, “NextPBM: a platform to study cell-specific transcription factor binding and cooperativity”
Over roughly 3,700 sequences, “z-score” has its median near 4; the highest 2% begin near 8.4. This is one part of a sample in which the highest values are shown more often than they occur.

Experiments:
PU.1 (IVT) [1] = molecular target: PU.1 (IVT) (UniProt P17947 1-270); assay: protein-binding microarray (PBM); 20 mM HEPES pH 7.9, 100 mM NaCl, 1 mM DTT, 0.2 mg/mL BSA, 0.02% Triton X-100, 2% milk, 0.4 mg/mL salmon testes DNA; 1 h; temperature not stated; high values mean tight binding; conditions: dsDNA, one strand shown
Procedure, shortened: (§1)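 Full-length untagged PU.1 was made by coupled human in vitro transcription/translation. It was bound for 1 h to custom double-stranded DNA microarrays carrying 20-bp genomic sites and single-nucleotide variants, 10 probes per site (5 per orientation). The binding buffer was HEPES pH 7.9 with 100 mM NaCl, 2% milk and salmon testes DNA. Bound protein was detected with anti-PU.1 and then a fluorescent secondary antibody. Binding is a z-score from scanned fluorescence after linear-regression normalisation.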

PU.1 (IVT) [2] = molecular target: PU.1 (IVT) (UniProt P17947 1-270); assay: as above; conditions: dsDNA, one strand shown; remark: listed apart in the source
Procedure, shortened: as §1

Row | Sequence | binding signal (PU.1 (IVT) [1]) | binding signal (PU.1 (IVT) [2])
1 | GCCTAGCACAGAAAGAGGAAGACTAGTGTGTGCTAGGTCTTGATTCGCTTGACGCTGCTG | 3.78 z-score | 
2 | GCCTAGCACAGAAAGAGGAAGAGAAACTAGTGCTAGGTCTTGATTCGCTTGACGCTGCTG |  | 4.62 z-score
3 | GCCTAGCACAGAAAGAGGAAGTGATTGAAGTGCTAGGTCTTGATTCGCTTGACGCTGCTG |  | 8.32 z-score
4 | GCCTAGCACAGAAAGAGGAAGTGATGTTAGTGCTAGGTCTTGATTCGCTTGACGCTGCTG |  | 8.46 z-score
5 | GCCTAGCACAGAAGAAGGAAGTGAAAGAAGTGCTAGGTCTTGATTCGCTTGACGCTGCTG | 4.5 z-score | 
6 | GCCTAGCACAGAAAGAGGAAGTGGGTGTTGTGCTAGGTCTTGATTCGCTTGACGCTGCTG |  | 8 z-score
7 | GCCTAGCACAGAAAGAGGAAGTGACTCAGGTGCTAGGTCTTGATTCGCTTGACGCTGCTG |  | 8.06 z-score
8 | GCCTAGCACAGAAAGAGGAAGTGTTTATAGTGCTAGGTCTTGATTCGCTTGACGCTGCTG |  | 8.43 z-score
9 | GCCTAGCACAGAAAGAGGAAGTGAAGCTAGTGCTAGGTCTTGATTCGCTTGACGCTGCTG |  | 8.64 z-score
10 | GCCTAGCACTCCAGGAGGAACTGAAAGCTGTGCTAGGTCTTGATTCGCTTGACGCTGCTG |  | 1.74 z-score
11 | GCCTAGCACAAAAAGAGGAAATGATTTACGTGCTAGGTCTTGATTCGCTTGACGCTGCTG |  | 6.97 z-score
12 | GCCTAGCACGAAAACAGGAACTGCAAATAGTGCTAGGTCTTGATTCGCTTGACGCTGCTG | 6 z-score | 
13 | GCCTAGCACAAAAAGAGGAAGGGAAACTAGTGCTAGGTCTTGATTCGCTTGACGCTGCTG |  | 5.12 z-score
14 | GCCTAGCACAAAAACAGGAAGTCAAAGGAGTGCTAGGTCTTGATTCGCTTGACGCTGCTG |  | 7.11 z-score
15 | GCCTAGCACGAAAAGAGGAAGTCAAACGAGTGCTAGGTCTTGATTCGCTTGACGCTGCTG |  | 8.02 z-score
16 | GCCTAGCACGGAAAGAGGAAGTCAAACTAGTGCTAGGTCTTGATTCGCTTGACGCTGCTG |  | 7.68 z-score
17 | GCCTAGCACGAAAAGAGGAAGTCAAACTAGTGCTAGGTCTTGATTCGCTTGACGCTGCTG |  | 8.35 z-score
18 | GCCTAGCACAAAAAGAGGAAGTCAAACAAGTGCTAGGTCTTGATTCGCTTGACGCTGCTG |  | 8.71 z-score
19 | GCCTAGCACAGAAAGAGGAAGTCAAAACAGTGCTAGGTCTTGATTCGCTTGACGCTGCTG |  | 7.68 z-score
20 | GCCTAGCACAAAAAGAGGAAGTCAAACTAGTGCTAGGTCTTGATTCGCTTGACGCTGCTG |  | 8.48 z-score
21 | GCCTAGCACAAAAAGAGGAAGAGAAACTAGTGCTAGGTCTTGATTCGCTTGACGCTGCTG |  | 5.79 z-score

Row | Sequence | binding signal (PU.1 (IVT) [1]) | binding signal (PU.1 (IVT) [2])
22 | GCCTAGCACAAAAAAAGGAAGTCCTTGTGGTGCTAGGTCTTGATTCGCTTGACGCTGCTG | 6.48 z-score | 
23 | GCCTAGCACTTGGTCAGGAAGTGAAACTGGTGCTAGGTCTTGATTCGCTTGACGCTGCTG | 1.38 z-score | 
24 | GCCTAGCACAGAAAGAGGAAGTCACAAGGGTGCTAGGTCTTGATTCGCTTGACGCTGCTG |  | 7.68 z-score
25 | GCCTAGCACGAAAGAGGGAAGTGAAAGTCGTGCTAGGTCTTGATTCGCTTGACGCTGCTG | 5.25 z-score | 
26 | GCCTAGCACGATATGAGGAACTGAAAGCTGTGCTAGGTCTTGATTCGCTTGACGCTGCTG | 4.06 z-score | 
27 | GCCTAGCACAATAAAGGGAAGTGACTGCTGTGCTAGGTCTTGATTCGCTTGACGCTGCTG | 5.43 z-score | 
28 | GCCTAGCACAAAAAAAGGAACGGGCTAGAGTGCTAGGTCTTGATTCGCTTGACGCTGCTG |  | 1.48 z-score
29 | GCCTAGCACAAAAAGAGGAAATGAAAAGAGTGCTAGGTCTTGATTCGCTTGACGCTGCTG | 6.67 z-score | 
30 | GCCTAGCACAGAAAGAGGAACTGACTGACGTGCTAGGTCTTGATTCGCTTGACGCTGCTG | 6.61 z-score | 
31 | GCCTAGCACTGAAAAGGGAAGTGAGGAAGGTGCTAGGTCTTGATTCGCTTGACGCTGCTG | 5.34 z-score | 
32 | GCCTAGCACAAAAAGAGGAAGTAGAGAACGTGCTAGGTCTTGATTCGCTTGACGCTGCTG |  | 8.97 z-score
33 | GCCTAGCACAAAAAGAGGAAGTAAAAGACGTGCTAGGTCTTGATTCGCTTGACGCTGCTG |  | 8.93 z-score
34 | GCCTAGCACACGAAGAGGAAGTAAAAGGCGTGCTAGGTCTTGATTCGCTTGACGCTGCTG | 6.54 z-score | 
35 | GCCTAGCACGAGAAGAGGAAGTAGAACAAGTGCTAGGTCTTGATTCGCTTGACGCTGCTG | 6.62 z-score | 
36 | GCCTAGCACAAAAAGAGGAAGGGAGTAGAGTGCTAGGTCTTGATTCGCTTGACGCTGCTG | 4.77 z-score | 
37 | GCCTAGCACAAAAAAAGGAAGTGGTAAACGTGCTAGGTCTTGATTCGCTTGACGCTGCTG | 6.51 z-score | 
38 | GCCTAGCACCGAAAGGGGATGTGCTAAACGTGCTAGGTCTTGATTCGCTTGACGCTGCTG | 1.8 z-score | 
39 | GCCTAGCACTATATAGGGAAGTGGGATTCGTGCTAGGTCTTGATTCGCTTGACGCTGCTG | 4.85 z-score | 
40 | GCCTAGCACTAAATGAGGAAGTGACAGCTGTGCTAGGTCTTGATTCGCTTGACGCTGCTG |  | 7.57 z-score
41 | GCCTAGCACAATGGCAGGAAGTGAAATCAGTGCTAGGTCTTGATTCGCTTGACGCTGCTG |  | 2.15 z-score
